This is part of a sample that, as a whole, favours compounds with a hit. Of some 79,000 tested, about 15% had one in any assay. Cut-off read from the data, not from the text of the source: active = growth inhibition above about 70%; inactive = the rest.
Tests used:
[1] = NCI Yeast Anticancer Drug Screen. Data for the rad50 strain (AID 155);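 note: 0% = growth of vehicle-only cultures of the same strain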; details: S. cerevisiae rad50 strain growth inhibition; at 50.0 µM; hits give high values
Outline: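 Readout: growth inhibition relative to vehicle-treated cultures. Compound exposure was carried out in a genetically defined yeast strain deficient in DNA damage repair.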

[2] = NCI Yeast Anticancer Drug Screen. Data for the mec2-1 strain (AID 157); details: S. cerevisiae mec2-1 strain, at 50.0 µM, hits give high values
Outline: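 Compounds were applied to mec2-1 yeast cells. Their growth was then compared with that of vehicle-treated cultures to give growth inhibition.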

[3] = NCI Yeast Anticancer Drug Screen. Data for the sgs1 mgt1 strain (AID 161);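 note: 0% = growth of cultures given vehicle only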; details: S. cerevisiae sgs1 mgt1 strain, at 50.0 µM, hits give high values
Outline: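 Growth of a repair-deficient yeast mutant was monitored after compound treatment and expressed as inhibition relative to vehicle-treated cultures.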

[4] = NCI Yeast Anticancer Drug Screen. Data for the cln2 rad14 strain (AID 165);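 note: 0% = growth equal to vehicle treated cultures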; details: S. cerevisiae cln2 rad14 strain, at 50.0 µM, hits give high values
Outline: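 Strain: cln2 rad14 yeast, altered in cell cycle control and DNA damage repair. Read-out: growth inhibition vs vehicle.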

[5] = NCI Yeast Anticancer Drug Screen. Data for the bub3 strain (AID 167); details: S. cerevisiae bub3 mutant strain, at 50.0 µM, hits give high values
Outline: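 Readout: yeast growth inhibition, expressed relative to vehicle-only wells. The test organism is a mutant strain from a panel with lesions in DNA repair or checkpoint genes.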

[6] = NCI Yeast Anticancer Drug Screen. Data for the mlh1 rad18 strain (AID 175); details: S. cerevisiae mlh1 rad18 strain growth inhibition; at 50.0 µM; hits give high values
Outline: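 A repair-deficient yeast strain is exposed to test compound, and growth is scored relative to vehicle-treated controls.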

Measured: growth inhibition

CC(=O)/C=C\c1ccc(-c2ccccc2)cc1
inactive: [1] 2.65% | [2] -36.2% | [3] -3.6% | [4] -0.6% | [5] -18.9% | [6] -22.7%

Cc1ccc(N=Nc2ccc(C)cc2NC(=O)c2ccc(Cl)c(Cl)c2)cc1
inactive: [1] -9.6% | [2] -11.2% | [3] -12% | [4] -13.1% | [5] 7.8% | [6] -20.4%

N#CC(N)(C(=O)CCC(=O)Nc1cccc(Cl)c1)c1ccc(Cl)cc1 (centres undefined)
inactive: [1] 1.7% | [2] 12.6% | [3] 7.7% | [4] 8.15% | [5] -2% | [6] 2.15%

COC(=O)c1cc(C)c(C)c2c1NC(=O)CNC2=O
inactive: [1] -4.1% | [2] -4.2% | [3] 3.95% | [4] 19.8% | [5] -3.7% | [6] 7.95%

CCN(CC)C(C)(C)C(=O)/C=C/c1ccc(C)cc1
inactive: [1] 5.45% | [2] -3.75% | [3] -16.5% | [4] 12.3% | [5] 5.75% | [6] 43.1%

COc1ccc(/C=C/C(=O)c2sc(N)nc2C)cc1
inactive: [1] 26.5% | [2] -5.55% | [3] -0.4% | [4] 24.6% | [5] 3.95% | [6] 13.6%

COC1/C=C\OC2(C)Oc3c(C)c(O)c4c(O)c(c5c(c4c3C2=O)NC2(CCN(C)CC2)N=5)=NC(=O)/C(C)=C\C=C\C(C)C(O)C(C)C(O)C(C)C(OC(C)=O)C1C (centres undefined)
inactive: [1] 2.85% | [2] 3% | [3] -1% | [4] 10.3% | [5] 7% | [6] 3.25%

O=c1oc2c3ccc4ccccc4c3n(Cc3nc4ccccc4[nH]3)c2c2ccccc12
inactive: [1] 22.1% | [2] 12.2% | [3] 19.7% | [4] 28.6% | [5] 14.6% | [6] 25.2%

O=C1c2ccccc2-c2oc(=O)c3ccccc3c21
inactive: [1] -19.9% | [2] -1.5% | [3] -6.05% | [4] -17.2% | [5] 2.2% | [6] -15.9%

CSc1ccc(NC(=O)CCc2ccccc2)cc1
inactive: [1] 7.7% | [2] 6.45% | [3] 13.2% | [4] -4% | [5] 41.5% | [6] 24.1%

CN(C)C(=O)Nc1cccc2c(NC(=O)N(C)C)cccc12
inactive: [1] -1.4% | [2] 4.4% | [3] 10.7% | [4] 11.9% | [5] -4.45% | [6] -1.55%

CC1Oc2ccc3ccccc3c2C(C)N1C (centres undefined)
inactive: [1] -0.55% | [2] 1.9% | [3] -6.45% | [4] -4.85% | [5] 1.3% | [6] 16.9%

N#Cc1cccc(/C=C\C(=O)c2ccccc2)c1
inactive: [1] 22.9% | [2] 8.65% | [3] 5.4% | [4] 17.3% | [5] 61% | [6] 13.9%

COc1ccc(CC(CN)P(=O)(O)O)cc1 (centres undefined)
inactive: [1] 29.3% | [2] 4.2% | [3] 8.5% | [4] 4.45% | [5] 15.1% | [6] 4%

CC(O)CC1CC(=O)CCC1=O (centres undefined)
inactive: [1] 0.35% | [2] -18.1% | [3] -10.7% | [4] -29.2% | [5] -5.85% | [6] 8.3%

CC(=O)C1C(=O)OC2C3C=CC(C3)C2C1=O (centres undefined)
inactive: [1] 14.9% | [2] 21.1% | [3] 0.9% | [4] -4.7% | [5] 20.1% | [6] 42.6%

[Cl][Co][Cl].[NH-]CCC[NH-].[NH-]CCC[NH-]
inactive: [1] 1.5% | [2] 21.3% | [3] 13.3% | [4] 10.2% | [5] -4.4% | [6] 16.7%

Cn1cnc([N+](=O)[O-])c1Sc1nc2ncccc2[nH]1
inactive: [1] -5.6% | [2] -7.1% | [3] -20.1% | [4] 16.6% | [5] -8.9% | [6] 0%

CCCCCCC1OCC(C)([N+](=O)[O-])CO1 (centres undefined)
inactive: [1] 13.9% | [2] -8.8% | [3] -1.1% | [4] -28.8% | [5] -12.6% | [6] 5.65%
